# Assay results taken from PubChem BioAssay AID463173 (ICCB-Longwood Screening Facility, Harvard Medical School, 2010).
# Among all 52,000 compounds or so, about 4,300 (8.3%) were called active. This is one part of a sample in which actives are shown more often than they occur. A number with no mark means an inactive call. Rule as the data show it: active = survival mostly below about 52% (no sharp cut-off); inactive = mostly above about 56%.
# Tested on: DeltatarO mutant
# Assay: growth inhibition of S. aureus wild type versus tarO mutant, primary screen, teichoic acid synthesis inhibitors, RN4220, OD600 (AID 463173)
# Conditions: OD600, 18 h, active compounds read low, screened at 18.75 µg/mL (by protocol)
row,Structure (SMILES),survival
1,COc1cc(S(=O)(=O)NCCc2c(C)[nH]c3ccccc23)c(C)cc1C,56%
2,COc1ccc(CNS(=O)(=O)c2ccc(-c3cc(C(F)(F)F)on3)s2)cc1OC,118%
3,CCC(=O)OCCCNc1nc(-c2ccc(Cl)cc2)nc2ccccc12,-2% (active)
4,Cc1ccc(NC(=O)CSc2nc(-c3ccco3)cc(C(F)(F)F)n2)cc1C,33% (active)
5,Cc1cccc(-c2nc(SCC(=O)Nc3ccc4c(c3)OCCO4)c(-c3ccccc3)[nH]2)c1,58%
6,CCOc1ccc(NC(=O)c2c(NC(=O)c3ccncc3)sc3c2CCC(C(C)(C)C)C3)cc1 (configuration not stated),113%
7,CC1CCN(S(=O)(=O)c2cccc(C(=O)N(C)C3(C)CCS(=O)(=O)C3)c2)CC1 (configuration not stated),75%
8,O=C(NC1CCCC1)c1ccc2c(c1)N(Cc1ccccc1)C(=O)c1ccccc1S2,105%
9,O=C(NCCc1ccccc1)c1ccc(CSc2nc3ccncc3n2Cc2ccccc2)cc1,73%
10,CC(C)(Oc1ccc(Cl)cc1)C(=O)Nc1ccc(-c2nc3ncccc3o2)cc1,52%
11,Cc1ccc(C)c(Cn2c(=O)n(CCc3ccccc3)c(=O)c3c(C)c(C)sc32)c1,112%
12,CCc1ccc(C(=O)c2cn(CC(=O)Nc3ccc4c(c3)OCCO4)c3ccc(F)cc3c2=O)cc1,78%
13,Cc1cccc(NC(c2nnc(-c3ccccc3)o2)c2ccc(F)cc2Cl)c1C (configuration not stated),61%
14,Cc1nn(C(=O)c2ccc(Br)cc2)c(C)c1S(=O)(=O)N1CCOCC1,79%
15,Cc1ccc(CNC(=O)CCS(=O)(=O)c2cc3c4c(c2)CCN4C(=O)CC3)cc1,67%
16,Cc1ccc(C)c(NC(=O)C(C)n2c(=O)cc(C(F)(F)F)c3c(C)nn(C)c32)c1 (configuration not stated),89%
17,Cc1ccc(CCNC(=O)c2c(C)nn(-c3ccc(F)cc3)c2-n2cccc2)cc1,67%
18,O=C(CCC(=O)N1CCSc2ccccc21)NCc1ccccc1Cl,70%
19,CCCCc1ccc(C(=O)Nc2ccc3nc(N4CCN(CC)CC4)cc(C)c3c2)cc1,36% (active)
20,COc1cccc(Cc2nc3ccccc3nc2SCC(=O)Nc2cc(OC)ccc2OC)c1,47% (active)
21,COc1cc(NS(=O)(=O)c2cc3[nH]c(=O)[nH]c3cc2C)cc(OC)c1OC,37% (active)
22,Cc1ccn2c(Nc3ccccc3)c(-c3c[nH]c4ccccc34)nc2c1,86%
23,Cc1nc2ccn(Cc3ccco3)c(=O)c2cc1C(=O)NCc1ccccc1F,86%

row,Structure (SMILES),survival
1,COC(=O)c1cc(NC(=O)c2sc3ncn(Cc4cccc(F)c4)c(=O)c3c2C)cc(C(=O)OC)c1,92%
2,Cn1cc(S(=O)(=O)N2CCCCCC2)cc1C(=O)Nc1ccccc1F,88%
3,COC(=O)c1ccccc1NC(=O)N(Cc1ccc(C)cc1)Cc1cccn1-c1nnc(N2CCCC2=O)s1,123%
4,Cc1ccc(CNC(=O)CN2CCN(Cc3ccc(F)cc3)C2=O)cc1,95%
5,O=C(NC1CCN(Cc2nnnn2Cc2ccc3c(c2)OCO3)CC1)c1ccccc1F,91%
6,O=C1CC(N2CCC(c3nc4ccccc4[nH]3)CC2)C(=O)N1 (configuration not stated),84%
7,COc1cccc(CNC(=O)Cn2c(SCC(=O)Nc3ccc(C)c(C)c3)nc3ccccc32)c1,87%
8,COc1ccc(CCNC(=O)CN(c2ccccc2)S(=O)(=O)N(C)C)cc1OC,62%
9,O=C(C1CCN(c2ncnc3c2nc2n3CCCCC2)CC1)N1CCN(c2cccc(Cl)c2)CC1,64%
10,CCOC(=O)CSc1nnc(-c2ccc(OC)cc2)o1,66%
11,COCCCNC(=O)CSc1nc2c(sc3ccccc32)c(=O)n1CCc1ccccc1,72%
12,CCOC(=O)c1cccc(NC(=O)C2CCN(S(=O)(=O)c3cn(C)cn3)CC2)c1,102%
13,COc1cccc(-c2nnc(SCC(=O)N3CCCCC3)o2)c1,98%
14,Cc1ccc(NC(=O)c2ccc(NC(=O)N3CCSc4ncccc43)cc2)c(Cl)c1,64%
15,CC(=O)c1ccc(NC(=O)Cn2cc(S(=O)(=O)Cc3ccccc3Cl)c3ccccc32)cc1,74%
16,Cc1ccc(Cl)cc1N1CCN(C(=O)c2cc(S(=O)(=O)N3CCCCC3)cn2C)CC1,83%
17,CCc1ccc(NC(=O)Cn2c(=O)n(-c3ccccc3C)c(=O)c3c2c2cc(OC)ccc2n3C)cc1,67%
18,COc1ccc(Nc2cc(C)nc(-n3nc(C)cc3C)n2)cc1Cl,81%
19,CC1(C)CC(=O)c2cc(C(=O)Nc3ccc(Br)cc3)c(=O)[nH]c2C1,70%
20,COc1ccc(OC)c(NC(=O)c2c(NCc3ccc(C)o3)sc3c2CCC(C)C3)c1 (configuration not stated),52% (active)
21,Fc1ccc(-c2noc3ncnc(NC4CCCCC4)c23)cc1,67%
22,Cc1cccc(Cn2c(-c3cccc(Br)c3)nc3ccccc32)c1,122%
23,Cc1cccc(Cn2nnc3c(=O)[nH]c(C4CCN(C(=O)c5ccccc5F)CC4)nc32)c1,46%

row,Structure (SMILES),survival
1,CCOC(=O)c1c(-c2ccc(C)cc2C)csc1NC(=O)c1ccccc1Cl,47%
2,COc1ccc(C)cc1NC(=O)Nc1cc(C(=O)NCc2ccc(C)cc2)ccc1N1CCCC1,82%
3,COc1ccc(C(=O)Nc2nnc(S(=O)(=O)N(CC(C)C)c3ccccc3)s2)cc1,51%
4,CCN(CC)c1ccc(-c2nc(-c3ccccc3C)no2)cc1[N+](=O)[O-],68%
5,CN(C)c1ccc(-n2c(CCC(=O)O)ccc2-c2ccccc2)cc1,60%
6,CC1=CCC2(CO)COC(c3ccccc3O)C1C2 (configuration not stated),90%
7,CCn1cnc2c(=O)oc3ccc(S(=O)(=O)Nc4ccc(OC)cc4)cc3c21,75%
8,Cc1ccccc1NC(=O)c1c(NC(=O)C(F)(F)F)sc2c1CCCCC2,-3% (active)
9,CCC(=O)N1CCc2cc(Br)cc(S(=O)(=O)NCCc3cccc(C)c3)c21,102%
10,Cc1ccc(C)c(CSc2nc3ncccc3[nH]2)c1,73%
11,N#Cc1c[nH]n2c(NC3CCCC3)c(-c3cccc(Br)c3)nc12,45%
12,O=C(c1ccccc1Cl)N(Cc1ccco1)Cc1cc2cc3c(cc2nc1Cl)OCO3,103%
13,Cc1ccc2nc(C)cc(C(=O)O)c2c1,99%
14,CCOC(=O)c1c(-c2ccc(C)cc2)csc1NC(=O)c1cc(-c2ccc(C)c(F)c2)on1,55%
15,COc1ccc2nc(SC)nc(C)c2c1,67%
16,COc1ccc(OC)c(NS(=O)(=O)c2ccc(Br)s2)c1,37% (active)
17,Cc1ccc(Cl)cc1N1CCN(C(=O)Cn2ncc3c4ccccc4n(C)c3c2=O)CC1,54%
18,CCOC(=O)c1cc2c(=O)n3ccccc3nc2n(CC2CCCO2)c1=NC(=O)c1ccccc1F (configuration not stated),44% (active)
19,CCc1ccc(-n2c(CCC(=O)O)ccc2-c2ccc(F)cc2)cc1,29% (active)
20,CC(C)(C)c1ccc(CSc2n[nH]c(=O)[nH]c2=O)cc1,98%
21,CCN(CC)CCn1c(=N)n(CC(O)COc2ccccc2C)c2ccccc21 (configuration not stated),80%
22,COc1ccc(C2C=C(c3ccc(Cl)cc3)Nc3nc(-c4ccc(Cl)cc4)nn32)cc1 (configuration not stated),38% (active)
23,CCOC(=O)c1c(NC(=O)c2cc(=O)c3c(C)cc(C)cc3o2)sc2c1CCC2,61%

row,Structure (SMILES),survival
1,CCS(=O)(=O)Nc1ccc(-c2cn3ccsc3n2)cc1,17% (active)
2,CCOc1ccc(NC(=O)N2CCC(CN3CCC(C)CC3)CC2)cc1,117%
3,CCSc1nnc(CNc2ccc(F)cc2)n1CC1CCCO1 (configuration not stated),91%
4,Cc1scc(CN2CCN(c3ccccc3F)CC2)c1C,64%
5,Cc1ccc(NC(=O)c2ccc(Br)cc2)c(C(=O)c2ccccc2)c1,-2% (active)
6,COc1cc(O)ccc1-c1nc2cc(C)ccn2c1Nc1ccccc1C,69%
7,Cc1ccc(NC(=O)Cn2nnc(-c3nc(-c4ccncc4)no3)c2N)c(C)c1,92%
8,COc1cc(NC(=O)c2ccc(-n3cnc4cccnc43)cc2)cc(OC)c1,55%
9,CC(C)(C)C1CCc2c(sc(NC(=O)c3ccc(Cl)cc3)c2C(=O)NCc2ccco2)C1 (configuration not stated),86%
10,CCc1ccc(OCC(=O)NCc2nc(-c3cccc(C)c3)no2)c(Br)c1,94%
11,Cc1cccc(Nc2nc(-c3ccccc3)c3cc(C)ccc3n2)c1,3% (active)
12,CCOC(=O)/C=C(\C)Nc1cc(-c2ccc(Cl)cc2)[nH]n1,68%
13,COCCNc1ccc(-c2nc(-c3ccccn3)no2)cc1[N+](=O)[O-],43% (active)
14,Cc1cc(C)c(Cn2c(=O)n(Cc3ccccc3)c(=O)c3c(C)c(C)sc32)c(C)c1,49%
15,CCOC(=O)N1CCc2c(sc3c2c(=O)n(-c2ccc(CC)cc2)c(=O)n3CC(=O)c2ccc(F)cc2)C1,80%
16,COc1cccc(CC(=O)Nc2ccc3nc(Nc4cccc(C(F)(F)F)c4)cc(C)c3c2)c1,25% (active)
17,CCN(C(=O)C1CCCN(c2ncnc3c2nc2n3CCCCC2)C1)c1cccc(Cl)c1 (configuration not stated),82%
18,CCc1nnc(NC(=O)c2nc(S(C)(=O)=O)ncc2Cl)s1,66%
19,Cc1cccc(N2CCN(C(=O)Cn3ncc4c5ccccc5n(C)c4c3=O)CC2)c1C,73%
20,CCCCOc1ccc(C(=O)N2CC(=O)Nc3ccc(Br)cc3C2c2ccc(F)cc2)cc1 (configuration not stated),39% (active)
21,Cc1ccc(Cl)cc1N1CCN(C(=O)c2cc(S(=O)(=O)N3CCCC3)c[nH]2)CC1,88%
22,Cc1ccc(NC(=O)Nc2cc3c(cc2N2CCCCC2)n(C)c(=O)n3C)cc1Cl,99%
23,Cc1cc(N2CCCCC2)nc2ccc(NC(=O)c3cccc(Cl)c3)cc12,0% (active)
